Among the data in PubChem BioAssay (NCI) are growth values, retold here.

What all share (assay): NCI-60 one-dose screen, 48 h (100 = growth as untreated, 0 = no growth, -100 = all killed)
Common to all, as to conditions: 10 µM unless noted

The subject of assay [1] is HCT-15 colon.
Assay [2] concerns HT29 colon.
Assay [3] deals with SNB-75 CNS.
Assay [4] has as its system SNB-19 CNS.
Assay [5] relates to U251 CNS.
The test system of assay [6] is PC-3 prostate.
Assay [7] deals with SK-MEL-5 melanoma.
Assay [8] deals with UACC-62 melanoma.
Assay [9] relates to LOX IMVI melanoma.
In assay [10] the test system is SK-MEL-28 melanoma.
Assay [11] concerns SK-MEL-2 melanoma.
Assay [12] concerns EKVX NSCLC.
In assay [13] the test system is SN12C renal.
Assay [14] relates to UO-31 renal.
Assay [15] relates to TK-10 renal.
The test system of assay [16] is ACHN renal.
The subject of assay [17] is CAKI-1 renal.
In assay [18] the test system is A498 renal.
Assay [19] has as its system CCRF-CEM leukemia.
The test system of assay [20] is MOLT-4 leukemia.

This is part of a sample that, as a whole, favours compounds with a hit. Of some 83,000 tested, about 20% had one in any assay.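 Negative percent growth values reflect cell death: -40 means 40% of the cells present at the start died, and -100 means all died.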 A number with no mark means an inactive call. Calls of active or inactive are those of the source. Rule for the calls: active = growth percent below 10; inactive = the rest.

For `O=C(/C=C/C12c3ccccc3C(c3ccccc31)C1C(=O)NC(=O)C12)c1cccs1` (stereo not given), the growth in assay [1] was 26.3%; in assay [2], 22.6%; in assay [3], 17.1%; in assay [4] it was 39.2%; in assay [5], 15.8%; in assay [6] it was 33.6%. In addition, the growth in assay [7] is 54.8%; in [8] it was 37.2%; in [9], 28.6%; in assay [10] it was 45.8%; in assay [11], 38.5%; in assay [12], 50.3%. Moreover, the growth in assay [13] is 36.4%; in [14], 42.6%; in assay [15], 48.7%; in assay [16] it was 45.8%; in assay [17], 52.2%; in assay [18], 46.9%. For the same compound, the growth in assay [19] was 0.0532% (active); in assay [20], 10.5%.

`COc1ccc(/C=C/C(=O)c2ccc(-n3cc(CN4CCN(c5cc6c(cc5F)c(=O)c(C(=O)O)cn6C5CC5)CC4)nn3)cc2)cc1`: the growth in [1] is 80.6%; in assay [2], 29.6%; in [3] it was 58.3%; in assay [4], 67.7%; in assay [5], 41.4%; in assay [6], 56.3%. Also, the growth is 69% in [7]; 53.9% in [8]; 27.9% in assay [9]; 79.7% in assay [10]; 97% in assay [11]; 96.6% in assay [12]. Also, the growth in [13] was 32.6%; in assay [14] it was 54.9%; in [15] it was 104%; in assay [16], 85%; in assay [17], 67.8%; in [18], 68.2%. For the same compound, the figures for the growth in [19] and in assay [20] were 44% and 64.2%, respectively.

Take `Cc1nc2ccccc2c(/C=C/c2ccc(Br)cc2)c1C(=O)/C=C/c1ccccc1`: the growth in [1] was -27.3% (active); in assay [2], -15.1% (active); in [3], 51.3%; in assay [4], -11.6% (active); in assay [5], -81.9% (active); in assay [6], 19.7%. The growth in assay [7] was 6.82% (active); in assay [8], -5.46% (active); in assay [9] it was -89.6% (active); in assay [10], 3.46% (active); in [11] it was -4.28% (active); in assay [12] it was 26.1%. The growth in [13] was 10.8%; in assay [14], -74.2% (active); in assay [15], 21.2%; in assay [16], 6.36% (active); in [17], 4.36% (active); in [18] it was 18%. Moreover, the growth was 6.02% (active) in [19] and 7.65% (active) in assay [20].

With `C=CCn1c(SCC(=O)Nc2ccc(C(=O)/C=C/c3ccc(Cl)cc3)cc2)nnc1-c1ccc(Cl)c(Cl)c1`, the growth is 78.8% in assay [1]; 71.6% in [2]; 73.9% in [3]; 85.3% in assay [4]; 81% in [5]; 51.8% in assay [6]. Also, the growth was 82.3% in assay [7]; 62.4% in assay [8]; 72.2% in assay [9]; 101% in [10]; 76.6% in assay [11]; 79.7% in [12]. For the same compound, the growth in [13] is 82.3%; in [14], 54.4%; in assay [15], 86.2%; in assay [16], 87.7%; in assay [17], 63.5%; in assay [18], 83.9%. For the same compound, the growth in [19] was 52.9%; in assay [20], 45.5%.

For the compound `O=C(/C=C\c1ccc(O)c(O)c1)c1ccccc1O`, the growth in assay [1] was 46%; in assay [2] it was 90.8%; in assay [3], 76.9%; in assay [4], 81.4%; in assay [5], 69%; in assay [6] it was 76.7%. Further, the growth in [7] is 77.2%; in assay [8] it was 72.6%; in assay [9], 75.1%; in assay [10] it was 94.9%; in assay [11], 125%; in assay [12], 73.3%. Besides, the growth in [13] is 71.9%; in assay [14], 49.6%; in assay [15], 88.7%; in assay [16], 78.3%; in [17] it was 8.01% (active); in [18], 98.9%. Moreover, the growth in assay [19] was 14.7%; in [20] it was 49.1%.

Consider `CCOC(=O)/C(=C/c1ccc([N+](=O)[O-])cc1)C(=O)c1ccccc1`, for which the growth in assay [1] is -15.2% (active); in assay [2], -23.7% (active); in assay [3] it was 47%; in assay [4], 51.5%; in assay [5], 26%; in assay [6] it was 5.94% (active). The growth in assay [7] was 62.4%; in assay [8], 19.7%; in assay [9], -68.2% (active); in assay [10], -29.4% (active); in [11], 53.9%; in [12] it was 103%. Also, the growth in assay [13] is 79.3%; in assay [14] it was -14.3% (active); in [15], 20.7%; in assay [16] it was -7.93% (active); in assay [17] it was 81.6%; in [18], 83.5%. Also, the growth in [19] is 6.25% (active); in assay [20], 4.35% (active).

Turning to `CCOC(=O)CC1C(CNC(=O)NC)OC(n2cnc3c(NC(=O)Nc4ccccc4)ncnc32)C1O[Si](C)(C)C(C)(C)C` (stereo not given), the growth was 55.7% in assay [1]; 27% in assay [2]; 63.4% in [3]; 93.9% in [4]; 34% in assay [5]; 47% in assay [6]. Besides, the growth is 58.3% in assay [7]; 80.4% in [8]; 50.5% in assay [9]; 83.9% in assay [10]; 54.3% in [11]; 63.7% in assay [12]. Besides, the growth is 60.7% in [13]; 57% in assay [14]; 43.5% in assay [15]; 68.7% in assay [16]; 81.6% in assay [17]; 71.3% in assay [18]. In addition, the growth in [19] was 49.9%; in assay [20], 50.1%.

`NCCCCCNc1noc(Cc2c[nH]c3cc(Br)ccc23)n1`: the growth in [1] is 35.7%; in assay [2], 3.86% (active); in assay [3] it was 0.268% (active); in assay [4] it was 46.2%; in [5], 11.7%; in [6], 9.96% (active). Further, the growth was 9.74% (active) in assay [7]; 22.6% in assay [8]; 34.9% in [9]; 40.2% in assay [10]; 4.12% (active) in assay [11]; 33% in assay [12]. Further, the growth in [13] was 42.7%; in assay [14] it was 41.8%; in assay [15], 38.6%; in assay [16] it was 52.2%; in assay [17], 35.3%; in assay [18] it was 16.1%. Moreover, the growth in assay [19] is 2.39% (active); in [20], 29.3%.
